High-throughput results from PubChem BioAssay.
GLP-1R agonist – agonists of human GLP-1 receptor | Potency, µM (series often up to 45.6 µM), usual class: activators | P43220 | HEK293 GLP-1R CRE-luciferase, luminescence, 4-6 h; cells express a hypersensitive GLP-1R form | AID 624172 | hit rate 0.007% among 380,000
PTHR1 ag – activates the human parathyroid hormone receptor PTHR1. HEK293 GP2 PTHR1 cells, GloSensor cAMP luminescence, 1 h. Potency, µM (highest dose often 115 µM), most hits filed as activators. hit rate 0.075% among 410,000. AID 743266; also: nearly all actives have a fitted effect of over 55% in size
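HEK-293-derived GP2 cells expressing PTHR1 and a GloSensor cAMP reporter, 3,000/well, plated overnight, given luciferin plus IBMX (each 0.5 mM as added) for 1 h at 37 °C, then compound for 1 h at 37 °C. Luminescence was read after 15 min at room temperature.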
GLP1R inv ag – acts as inverse agonist at human GLP-1 receptor. hit rate 1.6% among 410,000. AID 624417. Potency, µM (doses to about 38.3 µM), usual class: inhibitors. HEK293 GLP-1R CRE-luciferase, luminescence, 24 h; GLP-1R form is constitutively active; also: nearly all actives have a fitted effect of over 55% in size
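Constitutively active GLP-1R drives a cAMP-responsive luciferase in stably transfected HEK293 cells; test compounds are added after overnight (12 h) attachment and left 24 hr, and signal loss in luminescence marks inhibition.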
LDHA inh – inhibitors of human lactate dehydrogenase A; purified LDHA, NADH/diaphorase-resazurin fluorescence; active compounds read low; activity change, % (values are at about 110 or 230 µM); hit rate 0.15% among 480,000; AID 1347041; in the data active = activity change below about -30%; inconclusive = mostly about -25% to -30%
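Remaining NADH was detected by diaphorase (0.133 mg/mL) converting 37 µM resazurin to fluorescent resorufin, read at 0 and 20 minutes. The preceding 5-minute room-temperature reaction used 2 nM LDHA, 0.2 mM sodium pyruvate and 0.06 mM NADH at pH 7.4.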
GLP1R cytotox – cytotoxic in the GLP-1 receptor inverse agonist counter-screen. HEK293 cAMP-luciferase reporter cells, luminescence, 24 h. Potency, µM (doses to about 38.3 µM), actives largely listed as inhibitors. hit rate 0.13% among 410,000;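 also: loss of luciferase light is scored as toxicity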
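MLSMR compounds, 24 hr on cells at 37 deg C/5% CO2; luminescence after luciferase reagent (12 min RT). Inhibition counted as the undesired cytotoxic outcome.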
IDH1 R132H inh – inhibitors of human mutant IDH1 R132H; O75874; IDH1-R132H enzyme, NADPH consumption, diaphorase/resazurin fluorescence; Potency, µM (doses to about 76.6 µM), usual class: inhibitors; hit rate 0.093% among 390,000; AID 602179; also: nearly all actives have a fitted effect of over 65% in size
Target sequence (O75874 whole entry R132H, stated change not applied): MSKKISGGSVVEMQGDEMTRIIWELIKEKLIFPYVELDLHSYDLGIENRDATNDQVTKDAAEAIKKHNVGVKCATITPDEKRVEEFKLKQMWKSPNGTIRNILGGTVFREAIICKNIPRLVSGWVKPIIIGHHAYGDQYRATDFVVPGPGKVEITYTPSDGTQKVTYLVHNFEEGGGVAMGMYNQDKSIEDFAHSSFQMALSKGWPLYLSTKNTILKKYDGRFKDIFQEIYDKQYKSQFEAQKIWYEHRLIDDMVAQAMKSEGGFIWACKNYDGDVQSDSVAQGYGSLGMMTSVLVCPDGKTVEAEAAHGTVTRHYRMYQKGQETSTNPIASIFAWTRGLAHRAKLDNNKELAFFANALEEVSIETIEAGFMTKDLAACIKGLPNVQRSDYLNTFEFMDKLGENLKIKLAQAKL
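IDH1-R132H (0.5 ug/mL dispensed) in pH 7.5 Tris buffer was preincubated 30 min with compound, then given a substrate mix of 0.016 mM NADPH and 2 mM alpha-KG for 80 min at room temperature; remaining NADPH was read by diaphorase/resazurin fluorescence.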
Large screens that a line does not name were inactive; ! = not confirmed by another sample. The list is not random: actives were taken first. Their share in the collection is about 1.7%. Unless noted, calls follow the shape of the dose curve; as a rule, active = well fitted curve in the direction sought with a large enough effect; inconclusive = small, poorly fitted or top-dose-only effect, or another doubt; inactive = no such curve, though single readings can be large; an effect the other way counts as inactive or inconclusive.

CCCC1=C(C(=O)OCC)C(c2cccc(Cl)c2Cl)NC(=O)N1C (stereo unspecified)	none (no result: GLP-1R agonist, PTHR1 ag, GLP1R inv ag, GLP1R cytotox, IDH1 R132H inh)
Cc1ccc(S(=O)(=O)N2CCN(C(=O)c3cn(C)c4ccccc34)CC2)cc1	none (no result: GLP-1R agonist, PTHR1 ag, GLP1R inv ag, GLP1R cytotox, IDH1 R132H inh)
O=C(CSc1nc(N2CCCCC2)nc(N2CCCCC2)n1)N1CCN(c2ccccc2)CC1	GLP1R inv ag 2.82µM
Cc1cc(C)c(N=C2SCC(=O)N2Cc2ccco2)c(C)c1	GLP1R inv ag inconclusive
O=C(CN1CCCCC1)NC(=O)NC1CCCC1	none
Cn1cnc2c1c(=O)n(Cc1cccc(Cl)c1)c(=O)n2C	LDHA inh -32!
CCC(C)N(C(=O)c1csnn1)C(C(=O)NC1CCCC1)c1ccc(F)cc1 (stereo unspecified)	none
CC(c1nc2ccccc2n1Cc1ccccc1)N1CCCCC1 (stereo unspecified)	GLP1R inv ag 1.3µM, GLP1R cytotox inconclusive
COc1ccc(O)c(-c2c(-c3ccc(Cl)cc3)n[nH]c2C)c1	GLP1R inv ag 10µM
Clc1ccc(-n2nnnc2Sc2ncnc3sccc23)cc1	GLP1R inv ag 7.9µM, GLP1R cytotox inconclusive
Cc1ccc(C(=O)O/N=C(\N)c2ccccn2)cc1	GLP1R inv ag 2.5µM, GLP1R cytotox inconclusive
O=C(NCc1ccccc1)c1cc2sccc2n1Cc1ccc(F)cc1	GLP1R inv ag 10µM
CCCC(=O)NC(c1ccccc1Cl)c1c(O)ccc2ccccc12 (stereo unspecified)	GLP1R inv ag 7.08µM, GLP1R cytotox inconclusive
COCC(=O)OC1CCn2c1nc1c2C(=O)C(C)=C(NC(C)=O)C1=O (stereo unspecified)	GLP1R inv ag 10µM, GLP1R cytotox 11µM
CCC(=O)Nc1cccc(-c2csc(-c3ccccc3)n2)c1	none
O=C(Nc1cc(-c2ccccc2F)nn1-c1ccccc1)c1ccccc1Br	GLP1R inv ag inconclusive (no result: GLP-1R agonist)
CCn1nc(NS(=O)(=O)c2ccc(F)cc2)c2cc3cccc(C)c3nc21	GLP1R inv ag 10µM
CNC(=O)CCc1c(C)nc2c(c(OC)nn2C)c1C	none (no result: GLP-1R agonist, PTHR1 ag, GLP1R inv ag, GLP1R cytotox, IDH1 R132H inh)
Cc1ccccc1NS(=O)(=O)c1ccc2[nH]c3c(c2c1)CCCCC3	GLP1R inv ag 10µM
Cn1c(=O)c2c(ncn2CC(=O)NC(=O)NC2CCCC2)n(C)c1=O	LDHA inh -34 (no result: GLP-1R agonist, PTHR1 ag, GLP1R inv ag, GLP1R cytotox, IDH1 R132H inh)
Cc1onc(-c2ccccc2Cl)c1C(=O)NC(=S)Nc1ccc(C(C)(C)C)cc1	GLP1R cytotox inconclusive
COC(=O)c1ccc(C2CC(=O)Nc3c2cc(Br)c2ccccc32)cc1 (stereo unspecified)	LDHA inh -35 (no result: GLP-1R agonist, PTHR1 ag, GLP1R inv ag, GLP1R cytotox, IDH1 R132H inh)
COc1cccc(OC)c1C(=O)Oc1cc(C)c2c(c1)O/C(=C\c1ccncc1)C2=O	none (no result: GLP-1R agonist, PTHR1 ag, GLP1R inv ag, GLP1R cytotox, IDH1 R132H inh)
CC(C)CNC(=O)c1oc2ccccc2c1COc1ccccc1	GLP1R inv ag 5µM
NC(=O)c1cc2ccncc2c2ccccc12	GLP1R inv ag 1µM
N/C(=N\OC(=O)c1cccc(F)c1)c1ccccn1	none
CCCCN(C)C(=O)CSc1nc2ccccc2nc1Cc1ccc(C)cc1	GLP1R inv ag 11.2µM (no result: GLP-1R agonist)
Cc1ccc(C)c(CN2CCC(CNC(=O)CCc3nnc4ccc(N5CCOCC5)nn34)CC2)c1	none (no result: GLP-1R agonist, PTHR1 ag, GLP1R inv ag, GLP1R cytotox, IDH1 R132H inh)
CCC(CC)NC(=O)c1oc2ccccc2c1COc1ccccc1	GLP1R inv ag inconclusive
O=C(Cc1ccccc1)Nc1ccc(NC(=O)C2CCCCC2)nc1	GLP1R inv ag 7.1µM
O=C(CSc1nc(Cl)nc2nc[nH]c12)Nc1cccc(F)c1	none (no result: GLP-1R agonist, PTHR1 ag, GLP1R inv ag, GLP1R cytotox, IDH1 R132H inh)
Cc1c(C(=O)N2CCOCC2)[nH]c2c1C(=O)CC(c1ccccc1Cl)C2 (stereo unspecified)	GLP1R inv ag inconclusive, GLP1R cytotox 5.6µM
CCOC(=O)c1cnn(-c2ccc(Cl)cc2)c1C1CCN(C(=O)OC(C)(C)C)CC1	GLP1R inv ag 10µM
O=C(Cc1ccccc1)Nc1ccc(NC(=O)C2CC2)nc1	PTHR1 ag inconclusive
Cc1nc(NCC(C)C)sc1C(=O)NCc1ccco1	none (no result: GLP-1R agonist, PTHR1 ag, GLP1R inv ag, GLP1R cytotox, IDH1 R132H inh)
CCCCn1nnnc1C(c1ccccc1)N1CCN(c2ccc(F)cc2)CC1 (stereo unspecified)	none (no result: IDH1 R132H inh)
Cc1ccc(NC2(c3nnnn3-c3ccc(C)cc3)CCCCC2)cc1	none (no result: GLP-1R agonist, PTHR1 ag, GLP1R inv ag, GLP1R cytotox, IDH1 R132H inh)
O=c1[nH]c(-c2ccc(-c3cccc(F)c3)o2)nc2ccccc12	none (no result: GLP-1R agonist, PTHR1 ag, GLP1R inv ag, GLP1R cytotox, IDH1 R132H inh)
O=c1cc(CSc2n[nH]c(-c3ccccc3)n2)nc2sc3c(n12)CCCC3	none (no result: GLP-1R agonist, PTHR1 ag, GLP1R inv ag, GLP1R cytotox, IDH1 R132H inh)
O=C(NCc1ccccc1F)c1ccc2c(c1)OCO2	none
CC(=O)OCC1OC(n2cc(F)c(=O)[nH]c2=O)C(OC(C)=O)C1OC(C)=O (stereo unspecified)	none
O=C(C1CCN(CCCc2ccccc2)CC1)N(CCc1ccccc1)Cc1ccccc1	GLP1R inv ag 10µM, GLP1R cytotox inconclusive
CC(C)(C)OC(=O)N1CCC(c2c(C(=O)N3CCCCC3)cnn2-c2ccc(Cl)cc2)CC1	none (no result: GLP-1R agonist)
O=C(Nc1cccc2ccccc12)OC1C=CS(=O)(=O)C1 (stereo unspecified)	GLP1R inv ag 10µM
CCOc1c(C)cnc2c1c(=O)n(Cc1cccc(Cl)c1)c(=O)n2C	GLP1R inv ag 10µM
CC1CCCCC1NCC(=O)Nc1ccccc1-c1ccccc1 (stereo unspecified)	GLP1R inv ag 4.5µM
COc1ccc(Cl)cc1NC(=O)NCC1CCN(Cc2cc(C)ccc2C)CC1	GLP1R inv ag inconclusive, GLP1R cytotox inconclusive
Cc1ccc(S(=O)(=O)N2CCCN(C(=O)c3cncn3-c3ccccc3)CC2)cc1	LDHA inh -37 (no result: GLP-1R agonist, PTHR1 ag, GLP1R inv ag, GLP1R cytotox, IDH1 R132H inh)
Cc1ccc(S(=O)(=O)C=CS(=O)(=O)c2ccc(C)cc2)cc1	LDHA inh inconclusive, GLP1R cytotox inconclusive
O=C(CN1C(=O)COc2ccc(S(=O)(=O)N3CCCC3)cc21)Nc1cccc(F)c1	GLP1R inv ag inconclusive
